Data on 18 compounds can be found in PubChem BioAssay (NCATS).

Molecules are shown by their SMILES. A number with no mark means an inactive call. Inconclusive results are not listed. Activity calls are given as the source filed them. Calls follow the shape of the dose curve; as a rule, active = well fitted curve in the direction sought with a large enough effect; inconclusive = small, poorly fitted or top-dose-only effect, or another doubt; inactive = no such curve, though single readings can be large; an effect the other way counts as inactive or inconclusive. Where a SMILES comes first, the peptide text is derived from it. Bridges are numbered along the chain shown (N, C = ends). [ ]: non-standard residue; d: D form. NMeY = CN[CH](Cc1ccc(O)cc1)C(=O)O

Test [1] is described as follows: Primary qHTS for inhibitors of nuclear receptor binding SET domain protein 2 (NSD2) in an RCH-ACV wild type WT cells (2C) (AID 1645877; also: nearly all actives have a fitted effect of over 70% in size; also: potency is read from the fitted curve at half-maximal effect; as to activity change, negative = cell killing: % is scaled to controls: 0 for no effect and ±100 for the full control effect). (qHTS replaces the single test concentration by a dilution series.)
The target in test [2] is Glutathione peroxidase 1 (Homo sapiens) (UniProt P07203). Description: Primary qHTS Assay for Inhibitors of Recombinant Selenoprotein Glutathione Peroxidase 1 (GPX1) (AID 1845191). Also: nearly all actives have a fitted effect of over 65% in size. As to activity, negative = inhibition: % is scaled to controls: 0 for no effect and ±100 for the full control effect. The method in brief:
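10 nM GPX1 + cpd, 30 min RT; start w/ 1 mM GSH, 0.5 mM cumene hydroperoxide, 0.5 mM NADPH, 100 nM GR, 0.01% BSA; buffer 50 mM Tris-HCl pH 7.5, 2 mM EDTA, 150 mM NaCl; Fl 340/450, 0 & 15 min.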

Test [3] deals with Phospholipid hydroperoxide glutathione peroxidase GPX4 (Homo sapiens) (UniProt P36969). The test is described as follows: Primary qHTS Assay for Inhibitors of Recombinant Selenoprotein Glutathione Peroxidase 4 (GPX4) (AID 1845192). Also: nearly all actives have a fitted effect of over 65% in size. As to activity change, negative = inhibition: series mostly up to about 50 µM; % is scaled to controls: 0 for no effect and ±100 for the full control effect. In short, it runs like this: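 NADPH consumption, followed by fluorescence at 340/450 nm between 0 and 15 min, reports GPX4 activity via coupled glutathione reductase (100 nM). Enzyme 200 nM was pre-exposed to compound 30 min; 0.5 mM cumene hydroperoxide and 1 mM GSH served as substrates.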

Test [4] addresses Luciferin 4-monooxygenase (Photinus pyralis) (UniProt P08659). The test is described as follows: Primary firefly luciferase (FLuc) qHTS assay for identification of artifact compounds. (AID 1845220). Also: nearly all actives have a fitted effect of over 60% in size.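 As to activity change, negative = inhibition: series mostly up to about 54 µM; plate controls were DMSO vehicle for no effect and no enzyme for full effect.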 In short, it runs like this: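 FLuc 10 nM; luciferin 10 uM; ATP 10 uM; Tris-acetate pH 7.6, Mg-acetate 10 mM; 15 min RT preincubation; 5 min reaction; luminescence.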
Test [5] in a line: Primary fluorescence-based thiol-reactive (MSTI) qHTS assay for identification of artifact compounds. (AID 1845221).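 Also: series mostly up to about 54 µM; thiol-reactive compounds lower the probe fluorescence signal; nearly all actives have a fitted effect of over 65% in size.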 The method in brief: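 qHTS titration of compound; 4 uM MSTI, PBS pH 7.4, 2% DMSO; 1 h RT, dark; fluorescence 525/598 nm; normalized to Acetyl-MSTI and MSTI; 4-parameter Hill fit.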
In test [6] the test system is Nanoluciferase (engineered Oplophorus gracilirostris luciferase). The test is described as follows: Primary Nanoluciferase (NLuc) qHTS assay for identification of artifact compounds. (AID 1845222).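 Also: NLuc secreted into diluted conditioned medium of S16 cells; series mostly up to about 54 µM; 0% = DMSO and -100% = no enzyme.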 The method in brief: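 NLuc from S16 cell medium (1:55) plus test compounds, 15 min, room temperature. Luminescence after Nano-Glo (1:100) addition, 5 min.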
Test [7] is described as follows: Primary redox qHTS assay for identification of artifact compounds. (AID 1845223).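 Also: 0% = DMSO and 100% = reference compound.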 In short, it runs like this: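 Amplex Red (25 uM) and HRP (250 mU/mL) in HBSS, with compounds for 15 min, then 250 uM DTT for 30 min, room temperature, dark. Fluorescence 525/598 nm read; normalized to DMSO and 10 uM DA3003; Hill fit.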

Chain of Phospholipid hydroperoxide glutathione peroxidase GPX4 (Homo sapiens) (P36969 whole entry, looked up): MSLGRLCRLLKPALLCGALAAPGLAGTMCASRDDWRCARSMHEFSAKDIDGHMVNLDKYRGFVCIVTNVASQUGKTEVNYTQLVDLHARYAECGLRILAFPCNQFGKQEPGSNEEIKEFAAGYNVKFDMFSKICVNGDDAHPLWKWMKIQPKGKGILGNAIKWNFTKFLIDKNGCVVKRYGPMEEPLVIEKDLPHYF
Chain of Glutathione peroxidase 1 (Homo sapiens) (P07203 whole entry, looked up): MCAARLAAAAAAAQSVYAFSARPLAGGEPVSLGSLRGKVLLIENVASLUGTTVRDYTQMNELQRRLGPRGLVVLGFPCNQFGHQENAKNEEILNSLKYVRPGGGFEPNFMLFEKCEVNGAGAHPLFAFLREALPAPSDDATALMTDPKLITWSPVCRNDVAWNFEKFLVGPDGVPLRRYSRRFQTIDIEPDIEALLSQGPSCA

Regarding `NC1CCCCN(c2c(F)cc3c(=O)c(C(=O)O)cn(C4CC4)c3c2Cl)C1` (stereo unspecified), the Potency entry in test [1], in test [2], in test [3], in test [4], in test [5] and in test [6] was “inactive” throughout. In test [7], the Potency result is “inactive”.
As for `CC1OC(OC2C(C)OC(OC3C(O)C(CO)OC(O[C@H]4CC[C@@]5(C)C(CC[C@]6(C)C5CC=C5C7[C@@H](C)[C@H](C)CC[C@]7(C(=O)O)CC[C@]56C(=O)O)C4(C)C)C3O)C(O)C2O)C(O)C(O)C1O` (stereo partly specified), the activity change, negative = cell killing in test [1] is -0.67% [at 9.23 µM]. The Potency entry in test [2] and in test [3] was “inactive” in each case. Moreover, in test [4], the activity change, negative = inhibition is 1.66% [at 11.6 µM]. In addition, the activity change, negative = thiol reactive in test [5] is 65.9% [at 11.5 µM]. Also, the activity, negative = inhibition in test [6] is -3.75% [at 11.6 µM]. For the same compound, in test [7], the redox activity (% of DA3003) is -18.3% [at 11.5 µM].
For the compound `C[C@@H]1O[C@@H](O[C@@H]2[C@@H](O)[C@H](O[C@H]3[C@H](O[C@H]4CC[C@@]5(C)C(CC[C@]6(C)C5CC=C5[C@@H]7CC(C)(C)CC[C@]7(C(=O)O[C@@H]7O[C@H](CO)[C@@H](O)[C@H](O)[C@H]7O[C@@H]7O[C@@H](C)[C@H](O[C@@H]8O[C@@H](C)[C@H](O)[C@@H](O)[C@H]8O)[C@@H](O)[C@H]7O)CC[C@]56C)[C@@]4(C)CO)O[C@H](C(=O)O)[C@@H](O)[C@@H]3O)O[C@H](CO)[C@H]2O)[C@H](O)[C@H](O)[C@H]1O` (stereo partly specified), the activity change, negative = cell killing in test [1] is -3.64% [at 9.23 µM]. Besides, the activity, negative = inhibition in test [2] is -4.58% [at 9.52 µM]; in test [6] it was 0% [at 11.6 µM]. For the same compound, the activity change, negative = inhibition in test [3] is 1.11% [at 9.73 µM]; in test [4], -1.57% [at 11.6 µM]. For the same compound, the activity change, negative = thiol reactive in test [5] was 155% [at 11.5 µM]. Further, in test [7], the redox activity (% of DA3003) is 1.07% [at 11.5 µM].
With `C[C@H]1[C@H](O)O[C@@H]2O[C@@]3(C)CC[C@H]4[C@H](C)CC[C@@H]1[C@@]24OO3`, the Potency in test [1] is 833 nM (active). Moreover, the Potency entry in test [2], in test [3], in test [4], in test [5], in test [6] and in test [7] was “inactive” throughout.
As to `CCC(C)C1NC(=O)C2CCCN2C(=O)C(NC(C)=O)C(C)OC(=O)C(Cc2ccc(OC)cc2)N(C)C(=O)C2CCCN2C(=O)C(C(C)C)NC1=O` (stereo unspecified) (Ac-TPIVP[NMeY](Me); ester 1-C; configuration not given here), the Potency entry in test [1], in test [2], in test [3], in test [4], in test [5] and in test [6] was “inactive” in each case. For the same compound, in test [7], the Potency result was “inactive”.
In the case of `CN(C)C(=O)NC1CCC(CCN2CCN(c3cccc(Cl)c3Cl)CC2)CC1` (stereo unspecified), the activity change, negative = cell killing in test [1] was 2.1% [at 9.23 µM]. Besides, the Potency result in test [2] and in test [3] was “inactive” in each case. In addition, the activity change, negative = inhibition in test [4] is 2.95% [at 11.6 µM]. Also, the activity change, negative = thiol reactive in test [5] was 20.5% [at 11.5 µM]. Further, the activity, negative = inhibition in test [6] was -1.17% [at 11.6 µM]. Also, in test [7], the redox activity (% of DA3003) is -4.67% [at 11.5 µM].
As to `COC(=O)C12CCC(C)C(C)C1C1=CCC3C4(C)CCC(OC(C)=O)C(C)(C)C4CCC3(C)C1(C)CC2` (stereo unspecified), the Potency result in test [1], in test [2], in test [3], in test [4], in test [5] and in test [6] was “inactive” in each case. Also, in test [7], the Potency result was “inactive”.
Turning to `Cc1cc(C(=O)N2Cc3cnn(C)c3Nc3ccccc32)ccc1CNC(=O)N1CCC[C@H]1C(=S)N1CCCN(C)CC1`, the Potency result in test [1], in test [2], in test [3], in test [4], in test [5] and in test [6] was “inactive” each time. The Potency result in test [7] was “inactive”.
Turning to `C/C=C(\C)C(=O)OCC1OC(OC2OC(COC(=O)/C(C)=C/C)C(OC3OC(CO)C(OC(=O)/C(C)=C/C)C(OC(=O)/C(C)=C/C)C3O)C(O)C2O)C(O)C(O)C1OC1OC(CO)C(OC(=O)/C(C)=C/C)C(OC(=O)/C(C)=C/C)C1O` (stereo unspecified), the activity change, negative = cell killing in test [1] is -15.3% [at 9.23 µM]. For the same compound, the Potency result in test [2] and in test [3] was “inactive” each time. Besides, the outcome in test [4] was “inactive [at 11.6 µM]”. Also, the activity change, negative = thiol reactive in test [5] is 7.54% [at 11.5 µM]. The activity, negative = inhibition in test [6] was 0% [at 11.6 µM]. Besides, the redox activity (% of DA3003) in test [7] was 2.12% [at 11.5 µM].
Consider `Nc1nc2c(c(=O)[nH]1)C[C@@H](CCc1ccc(C(=O)N[C@@H](CCC(=O)O)C(=O)O)cc1)CN2`, for which the Potency in test [1] is 9.2 nM (active). Moreover, the Potency entry in test [2], in test [3], in test [4], in test [5], in test [6] and in test [7] was “inactive” in each case.
Take `C=C[C@H]1[C@H](O[C@@H]2O[C@H](CO)[C@@H](O)[C@H](O)[C@H]2O)OC=C(C(=O)OC)[C@H]1CC(=O)O`: the Potency result in test [1], in test [2], in test [3], in test [4], in test [5] and in test [6] was “inactive” each time. The Potency entry in test [7] was “inactive”.
On to `CC1CC2OC3(OC2C(C)(C)O)C1C1(C)CCC24CC25CCC(O[C@@H]2OC[C@@H](O)[C@H](O)[C@H]2O)C(C)(C)C5CC=C4C1(C)C3O` (stereo partly specified), for which the Potency result in test [1], in test [2], in test [3], in test [4], in test [5] and in test [6] was “inactive” in each case. Besides, the Potency result in test [7] is “inactive”.
As for `CC1(C)CCCC2(C)C1C(O)C=C(CO)C2(O)CO` (stereo unspecified), the Potency entry in test [1], in test [2], in test [3], in test [4], in test [5] and in test [6] was “inactive” in each case. Besides, the Potency entry in test [7] was “inactive”.
With `CCC(Nc1ncnc2nc[nH]c12)c1nc2cccc(F)c2c(=O)n1-c1ccccc1` (stereo unspecified), in test [1], the Potency is 461 nM (active). The Potency result in test [2], in test [3], in test [4], in test [5], in test [6] and in test [7] was “inactive” each time.
For `CC1(C)CC[C@]2(C(=O)OC3OC(CO)C(O)C(O)C3O)CC[C@]3(C)C(=CCC4[C@@]5(C)CC[C@H](OC6OC(C(=O)O)C(O)C(OC7OC(CO)C(O)C(O)C7O)C6O)C(C)(C)C5CC[C@]43C)C2C1` (stereo partly specified), the activity change, negative = cell killing in test [1] was -7.21% [at 9.23 µM]. The Potency entry in test [2] and in test [3] was “inactive” in each case. The activity change, negative = inhibition in test [4] was 2.81% [at 11.6 µM]. Also, in test [5], the activity change, negative = thiol reactive was 338% [at 11.5 µM]. Besides, the activity, negative = inhibition in test [6] was 2.64% [at 11.6 µM]. The redox activity (% of DA3003) in test [7] was 0.227% [at 11.5 µM].
For the compound `O=C(CO)[C@@H](O)[C@H](O[C@@H]1O[C@H](CO)[C@H](O)[C@H](O)[C@H]1O)[C@H](O)CO`, the Potency entry in test [1], in test [2], in test [3], in test [4], in test [5] and in test [6] was “inactive” each time. Moreover, the Potency entry in test [7] was “inactive”.
Regarding `C[C@H](NC(c1cccc(C[P+](=O)O)c1)[C@H](C)O)c1ccc(Cl)c(Cl)c1` (stereo partly specified), the Potency result in test [1], in test [2], in test [3], in test [4], in test [5] and in test [6] was “inactive” in each case. The Potency entry in test [7] was “inactive”.
For `CCCCNc1ccc(-c2ccc(CN3CCOCC3)cn2)c(NC2CCC(O)CC2)c1` (stereo unspecified), in test [1], the Potency was 796 nM (active). Moreover, the Potency result in test [2], in test [3], in test [4], in test [5], in test [6] and in test [7] was “inactive” in each case.
